# Screening results (PubChem)
# IL1B secr inh – blocks inflammasome-driven IL-1 beta release | AID 743279 | 360,000 compounds, 4.7% hits | activity change, % at 57.5 µM | THP-1 LPS/ATP IL-1B secretion, AlphaLISA, 16 h; stronger effect = lower value; in the data active = activity change below about -50%; inconclusive = mostly about -30% to -49%
#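 Secreted IL-1B measured by AlphaLISA bead assay after 16 h compound exposure of THP-1 cells; compounds (final up to 57.5 uM) added 1 h before LPS (250 ng/mL) and ATP (1.25 mM) stimulation; lower signal means less secretion.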
# DT40 TDP1 no CPT – qHTS for Inhibitors of human tyrosyl-DNA phosphodiesterase 1 (TDP1): qHTS in cells in absence of CPT; DT40 Tdp1-/- hTDP1 cells, no CPT, ATP luminescence, 48 h; Potency, µM (highest dose often 46.2 µM), without a hit: at the top dose activity change, negative = growth inhibition, hits mostly inhibitors; 420,000 compounds, 15% hits; AID 686978, 2013; also: potency is read from the fitted curve at half-maximal effect; nearly all actives have a fitted effect of over 55% in size
#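 A cellular qHTS used chicken DT40 cells lacking endogenous Tdp1 but carrying stably transfected human TDP1. Compounds were applied without camptothecin, and cell growth kinetics were judged by ATP-dependent luminescence after ≥48 hr.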
# DT40 TDP1 CPT – growth inhibition of DT40 Tdp1-/-;hTDP1 cells with camptothecin (screen for TDP1 inhibitors) | chicken DT40 Tdp1-/-;hTDP1 cells + 20 nM CPT, ATP luminescence, 48 h | Potency, µM (titrated, usually from 46.2 µM), for the others: at the top dose activity change, negative = growth inhibition, usual class: inhibitors | 420,000 compounds, 12% hits; also: potency is read from the fitted curve at half-maximal effect; nearly all actives have a fitted effect of over 55% in size
#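 Chicken DT40 Tdp1-/- cells complemented with human TDP1, 400 cells/well, exposed to compounds plus 20 nM camptothecin for at least 48 h at 37 C; viability read as ATP content by CellTiter-Glo luminescence.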
# Giardia killer – Giardia lamblia killing. Giardia lamblia trophozoite viability. activity change, % at 7.66 µM, hits read low. 340,000 compounds, 0.15% hits. AID 540267; in the data active = activity change below about -80%; inconclusive = between about -30% and that limit;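 also: parasites exposed to compound for two days anaerobically before the ATP read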
#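 Giardia lamblia trophozoites (100 cells/well) were incubated with compounds for 48 h at 37 deg C under anaerobic conditions. Viability was read as ATP content by one-step luminescence after 15-30 min at room temperature.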
# ELG1 DNA repair – blocks ELG1-dependent DNA repair in HEK293T cells | 330,000 compounds, 2.3% hits | Potency, µM (titrated, usually from 46.1 µM), without a hit: top-dose activity change, negative = inhibition, most hits filed as inhibitors | HEK293T ELG1-luciferase reporter, luminescence, 16 h; DNA damage induced by 5-fluorouridine | AID 504467; also: potency is read from the fitted curve at half-maximal effect; nearly all actives have a fitted effect of over 55% in size
#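 Cells (2,000 per well) received 5-fluorouridine plus test compound or DMSO and were incubated 16 hr at 37 °C, 5% CO2. Luciferase activity was read by luminescence 30 min after ONE-Glo addition; signal suppression marked inhibition of damage-induced ELG1 function.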
# TDP1 inh – inhibitors of human tyrosyl-DNA phosphodiesterase TDP1 | recombinant TDP1, AlphaScreen DNA substrate cleavage | Q9NUW8 | Potency, µM (top dose mostly 130 µM), for the others: at the top dose activity change, negative = inhibition, hits mostly inhibitors | 350,000 compounds, 0.28% hits; also: potency is read from the fitted curve at half-maximal effect; nearly all actives have a fitted effect of over 40% in size
# Target sequence (Q9NUW8 whole entry, looked up): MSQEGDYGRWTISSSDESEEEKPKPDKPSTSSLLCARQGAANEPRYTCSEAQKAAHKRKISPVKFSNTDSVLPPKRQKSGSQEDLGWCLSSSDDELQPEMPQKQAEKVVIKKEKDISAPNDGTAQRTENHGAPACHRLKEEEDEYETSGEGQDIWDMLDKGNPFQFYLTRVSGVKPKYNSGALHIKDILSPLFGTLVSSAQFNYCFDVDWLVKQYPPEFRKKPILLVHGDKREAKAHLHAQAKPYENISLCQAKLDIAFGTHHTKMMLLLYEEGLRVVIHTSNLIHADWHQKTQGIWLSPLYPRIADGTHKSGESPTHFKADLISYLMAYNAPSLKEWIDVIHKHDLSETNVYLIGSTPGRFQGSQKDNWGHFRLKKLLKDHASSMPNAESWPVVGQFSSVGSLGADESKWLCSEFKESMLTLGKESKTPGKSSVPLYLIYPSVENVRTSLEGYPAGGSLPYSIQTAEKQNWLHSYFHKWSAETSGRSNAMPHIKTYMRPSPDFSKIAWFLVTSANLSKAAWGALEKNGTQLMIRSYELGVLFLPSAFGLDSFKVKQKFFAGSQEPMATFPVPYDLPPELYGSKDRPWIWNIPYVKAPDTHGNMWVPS
#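 Recombinant E. coli-expressed Tdp1 (1 nM) preincubated with compound 15 min at RT, then 5'-biotin/3'-phosphotyrosine-FITC DNA substrate (15 nM) added for 5 min. AlphaScreen beads (10 ug/ml) added, 10 min RT; tyrosine-FITC cleavage read as signal loss.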
# Starred values were filed as active, the others as inactive; ? = inconclusive; · = no result shown; [ ] = another dose, or the depositor's remark. Compounds with a hit are over-represented: about 19% of the library has one in this group of screens. Unless noted, calls follow the shape of the dose curve; as a rule, active = well fitted curve in the direction sought with a large enough effect; inconclusive = small, poorly fitted or top-dose-only effect, or another doubt; inactive = no such curve, though single readings can be large; an effect the other way counts as inactive or inconclusive. % is scaled to controls: 0 for no effect and ±100 for the full control effect.
SMILES,IL1B secr inh,DT40 TDP1 no CPT,DT40 TDP1 CPT,Giardia killer,ELG1 DNA repair,TDP1 inh
COc1ccc([C@H]2N[C@]3(CCCN(CC4CCCCC4)C3=O)[C@H]3C(=O)N(Cc4ccccc4)C(=O)[C@@H]23)cc1,-7,21µM*,?,·,·,·
Cc1cccc(C(=O)N/N=C/c2ccoc2)c1,-6,0%,-6%,23,?,28µM*
COc1ccc(N(C(=O)c2cnccn2)C(C(=O)NC2CCCCC2)c2ccc(Cl)cc2)cc1 (centres undefined),4,-3%,0%,-21,·,·
COc1ccc(/C=C2\CCc3ccccc3C2=O)cc1Cn1cccn1,?,?,21µM*,28,-3%,7%
Cc1ccc(OCCSc2nc3ccccc3n2CC(=O)O)c(C(C)C)c1,8,-14%,27%,-5,1%,·
CC(C)(C)OC(=O)N1CCC(c2c(C(=O)N3CCN(C(=O)c4ccco4)CC3)cnn2-c2ccccc2Cl)CC1,·,?,-27%,·,·,1%
COc1cccc(CN2C(=O)c3ccccc3Sc3ccc(C(=O)N(C)Cc4ccccc4)cc32)c1,·,18µM*,?,·,·,5%
CC1(C)CC(=O)C2=C(C1)N=C1c3ccccc3C(=O)C1C2c1ccc(Cl)cc1 (centres undefined),-60*,?,?,-13,?,5%
COc1ccc(C(=O)/C=C2/C(=O)Nc3ccccc32)cc1,?,4.1µM*,9.2µM*,4,?,·
O=C(CCCC(=O)N1CCN(c2ccc([N+](=O)[O-])cc2)CC1)c1ccccc1,?,10µM*,?,0,-2%,4%
CC(C)(C)C1CCc2onc(C(=O)Nc3sc4c(c3C#N)CCCC4)c2C1 (centres undefined),·,-17%,-28%,·,·,-3%
CCCNC(=O)C1=CC(c2ccc3c(c2)OCO3)=NS(=O)(=O)N1C,·,-22%,0%,·,·,3%
COC(=O)c1ccc(C(=O)N2CCc3c(C(=O)NC(C)c4ccco4)c(OC)cc(=O)n3CC2)cc1 (centres undefined),·,-4%,-1%,·,·,·
CCOc1ccc(NC(=O)CCCc2nc(-c3cccc(OC)c3)no2)cc1,·,21µM*,?,·,·,5%
COc1ccccc1CNc1nc2ccccc2c2nc(-c3cccc(C)c3)nn12,·,-9%,-14%,·,·,2%
Cc1ccc(-n2nc3ccc(NC(=O)c4ccc5c(c4)OCO5)cc3n2)cc1,11,?,?,9,16%,-2%
COc1ccc(C(CNc2ccc(S(=O)(=O)N3CCN(C)CC3)cc2[N+](=O)[O-])N(C)C)cc1 (centres undefined),-12,21µM*,-12%,?,-3%,1%
Cc1ccc(CNC(=O)CN2C(=O)NC(C)(c3ccc(Cl)cc3)C2=O)cc1 (centres undefined),-52*,-18%,-18%,6,0%,·
CCOc1ccc(C(=O)c2cn(CC(=O)Nc3ccc(Cl)cc3)c3cc4c(cc3c2=O)OCO4)cc1,·,13µM*,?,·,·,6%
CCOCc1c(C(=O)NC2=Nc3ccccc3NC(CC)=C2C(=O)OCC)oc2ccccc12,-10,16µM*,23µM*,-16,8.2µM*,6%
Cc1c(Cc2ccccc2)c(=O)oc2cc(OCC(=O)NCC(O)c3ccccc3)ccc12 (centres undefined),10,18µM*,?,19,-17%,6%
CC(=O)c1ccccc1NC(=O)c1ccc2c(c1)NC(=O)C(C)S2 (centres undefined),-6,?,21µM*,27,?,·
CCC1=C(c2ccc(C)cc2)S(=O)(=O)N=C1N1CCC(C(=O)NCCCN2CCCCC2)CC1,-5,2%,10%,6,8%,8%
COc1ccc2[nH]c(CCc3nc4c(OC)c(OC)ccc4[nH]3)nc2c1OC,·,0%,-18%,·,·,·
Cc1ccc(S(=O)(=O)N(C)c2cccc3cccnc23)cc1,·,·,·,·,·,4%
SMILES,IL1B secr inh,DT40 TDP1 no CPT,DT40 TDP1 CPT,Giardia killer,ELG1 DNA repair,TDP1 inh
COCCCNC(=O)CSc1nc2c(sc3ccccc32)c(=O)n1CCCC(=O)NCCOC,·,-19%,-2%,·,·,5%
CCOC(=O)C(C)(C)N(Cc1ccc(Cl)cc1)S(=O)(=O)c1ccc(Cl)c([N+](=O)[O-])c1,·,·,·,·,18µM*,8%
Cc1cc(CNC(=O)C(C)n2cc([N+](=O)[O-])cn2)c2ccccc2n1 (centres undefined),13,21µM*,?,-9,9%,5%
Cc1cc(C)c2c(=O)n(CC(=O)N3CCC(Cc4ccccc4)CC3)sc2n1,·,·,·,·,5%,5%
CCCCN1C(C(=O)Nc2cc(C)on2)=C(O)c2ccccc2S1(=O)=O,-9,-20%,6%,7,-21%,·
CCCOc1cccc(C(=O)NC(=S)Nc2ccccc2)c1,-11,?,?,2,?,5%
CC(C)NC(=O)Nc1cccc2c1O[C@H](CN(C)C(=O)Nc1ccccc1)[C@@H](C)CN([C@H](C)CO)C2=O,-10,-4%,-9%,41,?,1%
COCCn1c(COc2ccc(C)cc2)nc2ccccc21,?,?,?,-14,?,2%
COC(=O)c1cc(OC)c(OC)cc1NC(=O)c1c(-c2ccccc2Cl)noc1C,7,13µM*,18µM*,-14,0%,6%
O=C(CN1CCN(Cc2cccc(F)c2)CC1)Nc1ccccc1F,-14,?,-3%,5,-15%,·
CS(=O)(=O)N(CC(=O)N1CCN(c2ccccc2F)CC1)c1cc(C(F)(F)F)ccc1Cl,0,16µM*,?,-9,?,0%
O=C(COc1ccc(Cl)cc1)N1CCN(C(=O)c2cccs2)CC1,-73*,-27%,-16%,62,13%,0%
O=C1NC2(CCCCC2)C(=O)N1c1cccc(Cl)c1,-8,-7%,0%,-29,24%,·
O=[N+]([O-])c1ccc2nc(-c3ccc(Cl)cc3)n(OCc3ccccc3)c2c1,-8,?,-12%,-20,?,2%
CCOc1ccc(CN(C)CC(O)COC(c2ccc(OC)cc2)c2ccc(OC)cc2)cc1 (centres undefined),-59*,18µM*,?,-4,?,·
Cc1ccc(N2CC(NC(=O)/C=C\c3ccc4c(c3)OCO4)CC2=O)cc1C (centres undefined),·,?,?,·,·,5%
CC1C(=O)Nc2ccccc2N1C(=O)C1CC1 (centres undefined),-13,-4%,0%,6,5%,1%
Cc1ccc(-c2nc3ccc(Cl)cn3c2Nc2ccc3c(c2)OCCO3)s1,·,?,18µM*,·,·,7%
Cc1nn(C2CCCO2)c(=O)nc1N (centres undefined),·,·,·,·,24%,2%
CCOc1ccccc1NC(=O)Cn1c(=O)n(C(C)C)c(=O)c2oc3ccccc3c21,·,?,?,·,·,5%
CC(NC(=O)NC(=O)c1cccc(Cl)c1)c1ccccc1 (centres undefined),14,?,13µM*,6,-6%,4%
COC(=O)Oc1ccc(/C=N/NC(=O)CN(c2ccccc2Br)S(C)(=O)=O)cc1OC,-7,-8%,28%,6,4%,-2%
